Test results reported in PubChem BioAssay.
For part of these data: Entries with a potency or affinity are not part of this list. Calls of active or inactive are those of the source.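 Rule for the calls, unless noted: active = signal rise over 3 SD above mean of control wells given weak agonist, in both repeats and first screen; inactive = the rest.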

How the values were obtained:
[1] = tested on: TRPC4 beta (transient receptor potential cation channel C4), mouse; assay: activators of mouse TRPC4 channel, confirmation, cell-based, Fluo4 calcium, HEK293 TRPC4beta/mu-opioid, duplicates, 10 µM (AID 2426;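 active = fluorescence ratio normalized to control raised more than 50% in primary screen plus both repeat runs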); conditions: Fluo4 calcium fluorescence, at 10 µM; active compounds read high
[2] = tested on: transient receptor potential cation channel C4 beta (TRPC4), mouse; assay: activators of mouse TRPC4 channel, confirmation, cell-based, second round, Fluo4, HEK293 TRPC4beta/mu-opioid, 1 µM (AID 2461;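 active = primary screen active and over 50% activation in each of two duplicate runs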); conditions: Fluo4 calcium fluorescence, at 1 µM; active compounds read high
[3] = tested on: TRPC4 (transient receptor potential cation channel C4 beta), mouse; assay: positive allosteric modulators of mouse TRPC4, confirmation, cell-based, second round, Fluo-4, HEK293 TRPC4beta/mu-opioid, 1 µM (AID 2554;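 active = primary screen hit whose fluorescence ratio, in both repeats, exceeds the weak agonist control mean by 3 SD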); conditions: DAMGO EC20, Fluo-4 calcium flux, at 1 µM; active compounds read high
[4] = tested on: TRPC4 beta (transient receptor potential cation channel C4), mouse; assay: positive allosteric modulators of mouse TRPC4, confirmation, cell-based, Fluo-4, HEK293 TRPC4beta/mu-opioid (AID 2555;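 active = primary screen hit whose calcium fluorescence ratio, in both repeats, exceeds the weak agonist control mean by 3 SD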); conditions: DAMGO EC20, Fluo-4 calcium flux, at 10 µM; active compounds read high
[5] = molecular target: Short transient receptor potential channel 4 (Mus musculus) (UniProt Q9QUQ5); assay: inhibitors of mouse TRPC4 channel, confirmation, cell-based, Fluo4, HEK293 TRPC4beta/mu-opioid (AID 2636;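 active = calcium signal cut by more than 3 SD below the full-agonist control yet still positive, in both repeats and the earlier primary screen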); conditions: DAMGO, Fluo4 calcium flux, at 10 µM; active compounds read high
Short transient receptor potential channel 4 (Mus musculus), sequence (Q9QUQ5 whole entry, looked up): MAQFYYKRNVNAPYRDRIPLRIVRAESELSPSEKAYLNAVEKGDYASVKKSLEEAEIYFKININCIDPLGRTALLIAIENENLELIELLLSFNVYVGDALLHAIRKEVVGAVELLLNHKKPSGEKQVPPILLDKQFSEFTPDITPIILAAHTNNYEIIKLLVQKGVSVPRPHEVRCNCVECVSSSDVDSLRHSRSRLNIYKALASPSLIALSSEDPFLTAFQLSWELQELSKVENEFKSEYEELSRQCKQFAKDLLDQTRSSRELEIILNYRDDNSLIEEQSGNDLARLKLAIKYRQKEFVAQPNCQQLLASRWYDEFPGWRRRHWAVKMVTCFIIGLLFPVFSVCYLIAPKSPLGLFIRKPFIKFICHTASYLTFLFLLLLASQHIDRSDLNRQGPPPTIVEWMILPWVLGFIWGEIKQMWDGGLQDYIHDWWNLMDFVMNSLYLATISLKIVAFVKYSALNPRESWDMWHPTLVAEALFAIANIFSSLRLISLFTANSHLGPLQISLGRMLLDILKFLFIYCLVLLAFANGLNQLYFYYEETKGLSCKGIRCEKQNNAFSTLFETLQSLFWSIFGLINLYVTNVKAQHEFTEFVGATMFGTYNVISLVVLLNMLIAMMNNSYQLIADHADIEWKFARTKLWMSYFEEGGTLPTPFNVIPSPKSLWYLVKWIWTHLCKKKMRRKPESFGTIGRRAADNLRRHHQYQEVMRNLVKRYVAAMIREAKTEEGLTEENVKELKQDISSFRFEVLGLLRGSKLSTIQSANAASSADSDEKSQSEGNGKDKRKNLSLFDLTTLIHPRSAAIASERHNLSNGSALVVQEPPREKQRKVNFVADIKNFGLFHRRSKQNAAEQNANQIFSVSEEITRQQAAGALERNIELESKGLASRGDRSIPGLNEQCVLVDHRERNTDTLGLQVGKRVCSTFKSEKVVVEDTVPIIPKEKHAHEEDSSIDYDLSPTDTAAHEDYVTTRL

[6] = molecular target: Short transient receptor potential channel 4 (Mus musculus) (UniProt Q9QUQ5); assay: inhibitors of mouse TRPC4 channel, confirmation, cell-based, second round, Fluo4, HEK293 TRPC4beta/mu-opioid, 1 µM (AID 2637;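 active = calcium signal ratio cut to more than 3 SD under the fully stimulated control mean yet still positive, in both repeats and the primary screen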); conditions: Fluo4 calcium flux, DAMGO, at 1 µM; active compounds read high
[7] = molecular target: Short transient receptor potential channel 4 (Mus musculus) (UniProt Q9QUQ5); assay: mouse TRPC4 channel activators, dose response, cell-based, HEK293 TRPC4/mu-opioid, Fluo-4 calcium (AID 434937;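 active = primary screen activator hit with a dose response curve and TRPC4 channel activation at any tested dose; inactive = no activation, no dose response, or not a primary hit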)
[8] = molecular target: Short transient receptor potential channel 4 (Mus musculus) (UniProt Q9QUQ5); assay: TRPC4 positive allosteric modulators, dose response, cell-based, HEK293 TRPC4/mu-opioid, Fluo-4 calcium, EC20 DAMGO (AID 434941;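 active = earlier screen potentiator hit that boosts the TRPC4 ion channel at some dose, with a dose response; inactive = no potentiation, no dose response, or not a prior hit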;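 note: calcium entry triggered by an EC20 dose of DAMGO at the co-expressed mu-opioid receptor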)
[9] = molecular target: Short transient receptor potential channel 4 (Mus musculus) (UniProt Q9QUQ5); assay: mouse TRPC4 channel inhibitors, dose response, cell-based, HEK293 TRPC4/mu-opioid, Fluo-4 calcium (AID 434942;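 active = primary screen inhibitor hit that blocks the TRPC4 channel at some tested dose, yielding a dose curve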)
[10] = molecular target: Short transient receptor potential channel 6 (Mus musculus) (UniProt Q61143); assay: inhibition of mouse TRPC6 channel, confirmation, selectivity assay for TRPC4 inhibitor project, cell-based, HEK293, membrane potential dye, duplicate (AID 434948;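 active = active in primary screen and both duplicates, each dropping signal beyond three positive-control SD with fluorescence still positive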); conditions: HEK293 TRPC6, membrane potential dye fluorescence, at 10 µM, stimulated with maximal-effect acetylcholine; active compounds read high
Short transient receptor potential channel 6 (Mus musculus), sequence (Q61143 whole entry, looked up): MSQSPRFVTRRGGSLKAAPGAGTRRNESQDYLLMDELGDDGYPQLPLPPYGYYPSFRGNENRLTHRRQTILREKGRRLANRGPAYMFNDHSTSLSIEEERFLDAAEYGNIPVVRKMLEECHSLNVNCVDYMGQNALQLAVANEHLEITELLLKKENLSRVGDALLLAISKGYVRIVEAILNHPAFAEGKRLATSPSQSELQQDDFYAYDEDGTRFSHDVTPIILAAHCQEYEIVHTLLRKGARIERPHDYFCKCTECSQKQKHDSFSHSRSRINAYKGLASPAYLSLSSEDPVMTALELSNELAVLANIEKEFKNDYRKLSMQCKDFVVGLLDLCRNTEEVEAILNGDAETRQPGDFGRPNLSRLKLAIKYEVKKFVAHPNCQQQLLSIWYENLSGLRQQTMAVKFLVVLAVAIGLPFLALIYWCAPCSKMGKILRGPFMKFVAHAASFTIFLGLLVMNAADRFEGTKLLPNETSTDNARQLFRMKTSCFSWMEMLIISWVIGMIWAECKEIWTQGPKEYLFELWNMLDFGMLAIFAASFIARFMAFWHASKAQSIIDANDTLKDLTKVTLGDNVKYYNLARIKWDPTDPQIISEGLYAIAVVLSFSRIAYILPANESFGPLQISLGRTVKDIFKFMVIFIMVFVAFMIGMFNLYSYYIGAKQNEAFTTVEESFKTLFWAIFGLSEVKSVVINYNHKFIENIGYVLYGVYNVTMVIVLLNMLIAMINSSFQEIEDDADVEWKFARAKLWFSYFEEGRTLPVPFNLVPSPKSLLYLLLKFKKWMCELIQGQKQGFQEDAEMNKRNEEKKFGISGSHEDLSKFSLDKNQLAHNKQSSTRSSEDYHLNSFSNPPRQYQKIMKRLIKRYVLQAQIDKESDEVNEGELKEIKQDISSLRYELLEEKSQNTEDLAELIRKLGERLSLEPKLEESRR

[11] = molecular target: Short transient receptor potential channel 6 (Mus musculus) (UniProt Q61143); assay: activation of mouse TRPC6 channel, confirmation, selectivity assay for TRPC4 activator project, cell-based, HEK293, membrane potential dye, duplicate (AID 434950;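 active = membrane potential signal rise above negative control mean plus 3 SD in both duplicates, also active in the earlier TRPC4 screen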); conditions: HEK293 TRPC6, membrane potential fluorescence, at 10 µM; active compounds read high
[12] = molecular target: Short transient receptor potential channel 6 (Mus musculus) (UniProt Q61143); assay: TRPC6 potentiation by TRPC4 potentiator hits, confirmation, selectivity assay for TRPC4 potentiator project, HEK293 cells, membrane potential dye, duplicate (AID 434952;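 active = compound raising the membrane signal above positive-control mean plus 3 SD in both repeats, and a primary screen hit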); conditions: HEK293 TRPC6, membrane potential dye fluorescence, at 10 µM, maximal acetylcholine added after compound; active compounds read high
[13] = molecular target: Short transient receptor potential channel 4 (Mus musculus) (UniProt Q9QUQ5); assay: calcium flux activators in TRPC4/5HT1a cells, counter-screen for TRPC4 activator project, cell-based, second counter screen, HEK293 TRPC4/5HT1a, Fluo-4 (AID 434977;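 active = calcium signal rise above buffer-control mean plus 5 SD in both duplicates, and also a hit in the primary screen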); conditions: Fluo-4 calcium flux, at 10 µM; active compounds read high
[14] = calcium flux inhibitors in TRPC4/5HT1a cells, confirmation, counter-screen for TRPC4 inhibitor project, cell-based, second counter screen, HEK293 TRPC4/5HT1a, Fluo-4 (AID 434978;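 active = primary screen active whose calcium signal fell more than 3 SD beyond the full-serotonin control mean in both duplicate plates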;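 for outcome: serotonin given first at submaximal then at maximal dose after compound preincubation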); conditions: Fluo-4 calcium flux, at 10 µM, serotonin added to trigger calcium flux; active compounds read high
[15] = tested on: TRPC4 (mouse), co-expressed with 5HT1a in HEK293; assay: calcium flux potentiators in TRPC4/5HT1a cells, confirmation, counter-screen for TRPC4 potentiator project, cell-based, second counter screen, HEK293 TRPC4/5HT1a, Fluo-4 (AID 434979); conditions: Fluo-4 calcium flux, at 10 µM, serotonin added at its EC20 dose; active compounds read high
[16] = calcium flux activation in mu-opioid HEK293 cells, confirmation, counter-screen for TRPC4 activator project, cell-based, HEK293 mu-opioid receptor line (AID 449723;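 active = hit in primary screen, with calcium signal over 5 SD above buffer well mean in both duplicates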;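 note: counter screen cells carry the mu-opioid receptor alone and lack TRPC4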); conditions: Fluo-4 calcium fluorescence, at 10 µM; active compounds read high
[17] = calcium flux enhancement in mu-opioid HEK293 cells, confirmation, counter-screen for TRPC4 allosteric potentiator project, cell-based, HEK293 mu-opioid receptor line (AID 449724;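 active = calcium signal rise more than 3 SD above the low-dose agonist control mean, in both duplicate plates and the primary screen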); conditions: Fluo-4 calcium flux, at 10 µM, compound added before EC20 DAMGO stimulus; active compounds read high

CCN1CCN(c2ccc(S(=O)(=O)N3CCCCC3)cc2NC(=O)COc2cc(C)ccc2Cl)CC1
active: potentiation [4] 16% | potentiation [15] 17.8%
inactive: outcome [1] | outcome [2] | outcome [3] | outcome [5] | outcome [6] | outcome [7] | outcome [8] | outcome [9] | outcome [10] | outcome [11] | outcome [12] | outcome [13] | outcome [14] | outcome [16] | outcome [17]

Cc1ccc(Cl)cc1N1CCN(Cc2nc3c(c(=O)[nH]c(=O)n3C)n2Cc2ccccc2F)CC1
active: potentiation [15] 25.8%
inactive: outcome [1] | outcome [2] | outcome [3] | outcome [4] | outcome [5] | outcome [6] | outcome [7] | outcome [8] | outcome [9] | outcome [10] | outcome [11] | outcome [12] | outcome [13] | outcome [14] | outcome [16] | outcome [17]

COc1cccc(NC(=O)COc2c(F)c(F)c(C(F)(F)F)c(F)c2F)c1
inactive: outcome [1] | outcome [2] | outcome [3] | outcome [4] | outcome [5] | outcome [6] | outcome [7] | outcome [8] | outcome [9] | outcome [10] | outcome [11] | outcome [12] | outcome [13] | outcome [14] | outcome [15] | outcome [16] | outcome [17]

CCC(CC)c1nnc(NC(=O)c2c(C)nn(Cc3ccccc3Cl)c2C)s1
active: potentiation [15] 36.2%
inactive: outcome [1] | outcome [2] | outcome [3] | outcome [4] | outcome [5] | outcome [6] | outcome [7] | outcome [8] | outcome [9] | outcome [10] | outcome [11] | outcome [12] | outcome [13] | outcome [14] | outcome [16] | outcome [17]

Cc1ccc(/C=N/NC(=O)CSc2nc3ccccc3n2Cc2ccccc2)o1
inactive: outcome [1] | outcome [2] | outcome [3] | outcome [4] | outcome [5] | outcome [6] | outcome [7] | outcome [8] | outcome [9] | outcome [10] | outcome [11] | outcome [12] | outcome [13] | outcome [14] | outcome [15] | outcome [16] | outcome [17]

C/C(=C\c1cccc(Cl)c1Cl)C(=O)c1c(C)cc(C)[nH]c1=O
inactive: outcome [1] | outcome [2] | outcome [3] | outcome [4] | outcome [5] | outcome [6] | outcome [7] | outcome [8] | outcome [9] | outcome [10] | outcome [11] | outcome [12] | outcome [13] | outcome [14] | outcome [16] | outcome [17]
active: potentiation [15] 16.5%

Cc1ccc(NC(=O)c2cc(N3C(=O)C=CC3=O)ccc2N2CCOCC2)cc1Cl
inactive: outcome [1] | outcome [2] | outcome [3] | outcome [4] | outcome [5] | outcome [6] | outcome [7] | outcome [8] | outcome [9] | outcome [10] | outcome [11] | outcome [12] | outcome [13] | outcome [14] | outcome [15] | outcome [16] | outcome [17]

Clc1cc(/C=N\NC2=NCCN2)cc(Cl)n1
inactive: outcome [1] | outcome [2] | outcome [3] | outcome [4] | outcome [5] | outcome [6] | outcome [7] | outcome [8] | outcome [9] | outcome [10] | outcome [11] | outcome [12] | outcome [13] | outcome [14] | outcome [15] | outcome [16] | outcome [17]

CC(C)(C)n1cnc2cc(NCc3ccc(Br)cc3)ccc21
active: potentiation [15] 8.63%
inactive: outcome [1] | outcome [2] | outcome [3] | outcome [4] | outcome [5] | outcome [6] | outcome [7] | outcome [8] | outcome [9] | outcome [10] | outcome [11] | outcome [12] | outcome [13] | outcome [14] | outcome [16] | outcome [17]

CN1CCN(c2ccc(Cl)cc2NC(=O)CC2OC(=O)c3ccccc32)CC1 (stereo not given)
inactive: outcome [1] | outcome [2] | outcome [5] | outcome [6] | outcome [7] | outcome [8] | outcome [9] | outcome [10] | outcome [11] | outcome [12] | outcome [13] | outcome [14] | outcome [16] | outcome [17]
active: potentiation [3] 33% | potentiation [4] 33% | potentiation [15] 24.4%

Cc1[nH]nc(-c2ccc(O)cc2O)c1-c1nc2ccccc2s1
inactive: outcome [1] | outcome [2] | outcome [3] | outcome [4] | outcome [5] | outcome [6] | outcome [7] | outcome [8] | outcome [9] | outcome [10] | outcome [11] | outcome [12] | outcome [13] | outcome [14] | outcome [15] | outcome [16] | outcome [17]

COc1ccc(OC)c(Nc2c3c(nc4ccccc24)CCC3)c1
inactive: outcome [1] | outcome [2] | outcome [3] | outcome [4] | outcome [6] | outcome [7] | outcome [8] | outcome [9] | outcome [10] | outcome [11] | outcome [12] | outcome [13] | outcome [15] | outcome [16] | outcome [17]
active: inhibition [5] 67% | inhibition [14] 30.5%

c1ccc(Cc2nc3ccccc3n2Cc2ccccc2)cc1
inactive: outcome [1] | outcome [2] | outcome [3] | outcome [4] | outcome [5] | outcome [6] | outcome [7] | outcome [8] | outcome [9] | outcome [10] | outcome [11] | outcome [12] | outcome [13] | outcome [14] | outcome [15] | outcome [16] | outcome [17]

Nc1nn2c(C(F)(F)F)cc(=O)[nH]c2c1N=Nc1cccc(F)c1
inactive: outcome [1] | outcome [2] | outcome [3] | outcome [4] | outcome [5] | outcome [6] | outcome [7] | outcome [8] | outcome [9] | outcome [10] | outcome [11] | outcome [12] | outcome [13] | outcome [14] | outcome [15] | outcome [16] | outcome [17]

COC(=O)CC(NC(=S)NC(=O)c1ccccc1)c1ccc(Br)cc1 (stereo not given)
active: potentiation [4] 35% | potentiation [15] 12.5%
inactive: outcome [1] | outcome [2] | outcome [3] | outcome [5] | outcome [6] | outcome [7] | outcome [8] | outcome [9] | outcome [10] | outcome [11] | outcome [12] | outcome [13] | outcome [14] | outcome [16] | outcome [17]
